Source: PubChem
FEN1 inh – blocks human flap endonuclease 1; P39748; Potency, µM (series often up to 114 µM), for inactives: at the top dose activity change, negative = inhibition, hits mostly inhibitors; AID 588795; actives 0.35% (n = 390,000); Recombinant FEN1 flap cleavage, fluorescence, 15 min; also: potency is read from the fitted curve at half-maximal effect; % is scaled to controls: 0 for no effect and ±100 for the full control effect; nearly all actives have a fitted effect of over 65% in size
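Concentration–response screening of FEN1 (10 nM): 15 min compound preincubation at room temperature, reaction started with 50 nM substrate and read at 0 and 15 min. Corrected, normalized data were fitted by a four-parameter Hill equation.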
Pol eta inh-1 – DNA polymerase eta (human) inhibition; Q9Y253; actives 1.2% (n = 390,000); Potency, µM (doses to about 114 µM), for the others: at the highest dose activity change, negative = inhibition, actives largely listed as inhibitors; recombinant Pol eta, fluorescent DNA replication assay; also: potency is read from the fitted curve at half-maximal effect; % is scaled to controls: 0 for no effect and ±100 for the full control effect
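Pol eta (10 nM) was preincubated with compounds for 15 min at room temperature, after which fluorescent replication substrate (50 nM final) was added to start the reaction. Fluorescence was read kinetically at 0 and 10 min.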
Pol beta inh-1 – inhibitors of human DNA polymerase beta; P06746; Pol beta primer extension/strand displacement, fluorescence kinetic; Potency, µM (highest dose often 114 µM), for inactives: at the top dose activity change, negative = inhibition, actives largely listed as inhibitors; actives 1.3% (n = 340,000); AID 485314; also: potency is read from the fitted curve at half-maximal effect; % is scaled to controls: 0 for no effect and ±100 for the full control effect
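Pol beta (10 nM) and compounds were preincubated 15 min at room temperature, then 50 nM substrate (final) started primer extension/strand displacement. Reads were taken at 0 and 10 min; concentration-response data were fitted to a four-parameter Hill equation.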
WRN inhibitor – WRN helicase (human) inhibition; Q14191; WRN helicase unwinding, fluorescent forked duplex, kinetic; Potency, µM (series often up to 114 µM), inactives show at the top dose activity change, negative = inhibition, usual class: inhibitors; actives 0.46% (n = 360,000); AID 651768; also: potency is read from the fitted curve at half-maximal effect; % is scaled to controls: 0 for no effect and ±100 for the full control effect; nearly all actives have a fitted effect of over 55% in size
Target sequence (Q14191 whole entry, looked up): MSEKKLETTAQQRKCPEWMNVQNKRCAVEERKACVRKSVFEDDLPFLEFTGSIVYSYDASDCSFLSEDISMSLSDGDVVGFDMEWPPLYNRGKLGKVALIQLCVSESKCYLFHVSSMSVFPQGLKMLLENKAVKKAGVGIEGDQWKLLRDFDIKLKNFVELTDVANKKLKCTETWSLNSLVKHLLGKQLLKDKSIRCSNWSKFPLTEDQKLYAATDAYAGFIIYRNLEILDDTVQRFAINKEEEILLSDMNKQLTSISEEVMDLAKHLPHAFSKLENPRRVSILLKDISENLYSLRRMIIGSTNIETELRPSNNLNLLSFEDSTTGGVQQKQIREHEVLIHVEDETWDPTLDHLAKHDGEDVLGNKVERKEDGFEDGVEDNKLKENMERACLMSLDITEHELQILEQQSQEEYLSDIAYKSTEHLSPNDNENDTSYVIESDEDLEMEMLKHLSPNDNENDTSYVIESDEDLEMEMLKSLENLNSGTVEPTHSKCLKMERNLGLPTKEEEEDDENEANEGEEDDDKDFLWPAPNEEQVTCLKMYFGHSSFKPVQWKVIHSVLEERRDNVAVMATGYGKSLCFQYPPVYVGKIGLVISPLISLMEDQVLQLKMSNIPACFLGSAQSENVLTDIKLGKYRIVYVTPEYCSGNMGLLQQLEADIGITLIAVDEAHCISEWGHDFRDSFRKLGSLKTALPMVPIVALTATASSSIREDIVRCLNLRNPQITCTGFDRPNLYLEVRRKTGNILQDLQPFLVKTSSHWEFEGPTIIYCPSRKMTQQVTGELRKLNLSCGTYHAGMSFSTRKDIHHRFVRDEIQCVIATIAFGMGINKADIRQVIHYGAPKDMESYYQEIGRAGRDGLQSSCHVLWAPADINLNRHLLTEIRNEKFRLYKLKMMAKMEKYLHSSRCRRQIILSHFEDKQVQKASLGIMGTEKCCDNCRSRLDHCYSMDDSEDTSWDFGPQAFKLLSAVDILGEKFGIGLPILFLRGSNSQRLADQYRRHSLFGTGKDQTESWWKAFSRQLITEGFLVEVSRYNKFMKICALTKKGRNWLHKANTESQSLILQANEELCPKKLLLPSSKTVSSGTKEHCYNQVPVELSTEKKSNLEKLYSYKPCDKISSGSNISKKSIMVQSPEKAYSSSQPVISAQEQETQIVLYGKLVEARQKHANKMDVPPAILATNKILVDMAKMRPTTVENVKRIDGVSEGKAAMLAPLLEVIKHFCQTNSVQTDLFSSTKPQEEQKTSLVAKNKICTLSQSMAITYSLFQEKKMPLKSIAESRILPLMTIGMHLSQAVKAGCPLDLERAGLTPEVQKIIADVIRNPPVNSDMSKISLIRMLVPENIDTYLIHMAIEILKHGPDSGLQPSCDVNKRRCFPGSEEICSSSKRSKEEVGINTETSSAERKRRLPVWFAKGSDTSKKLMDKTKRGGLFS
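Fluorescence dequenching readout, ex 525 nm/em 598 nm, kinetic mode: forked duplex DNA (100 nM final) with adjacent fluorophore and quencher unwound by WRN (20 nM final) with 2 mM ATP. Compound preincubation 15 min, room temperature.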
Pol kappa inh-1 – inhibitors of human DNA polymerase kappa; purified Pol kappa, fluorescent DNA synthesis assay, 10 min; actives 0.53% (n = 400,000); Potency, µM (top dose mostly 107 µM), for inactives: top-dose activity, negative = inhibition, actives largely listed as inhibitors; Q9UBT6; also: potency is read from the fitted curve at half-maximal effect; % is scaled to controls: 0 for no effect and ±100 for the full control effect
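10 nM Pol kappa was preincubated with compounds for 15 min at room temperature. Reaction started with 50 nM (final) substrate. Fluorescence read kinetically at 0 and 10 min.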
POLI inh – blocks human DNA polymerase iota activity; Q9UNA4; Pol iota fluorescent replication assay, 10 min; Potency, µM (titrated, usually from 115 µM), without a hit: top-dose activity, negative = inhibition, most hits filed as inhibitors; actives 1% (n = 390,000); AID 588590; also: potency is read from the fitted curve at half-maximal effect
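Fluorescent replication assay read twice, at 0 min and 10 min after adding 50 nM (final) substrate. Enzyme (10 nM) and compounds were first incubated 15 min at room temperature; enzyme-free buffer wells were negative controls.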
Pol beta inh-2 – Validate hits inhibiting human DNA polymerase beta; shares compounds with Pol beta inh-1; Pol beta primer extension/strand displacement, fluorescence kinetic; Potency, µM, usual class: inhibitors; actives 87% (n = 250); calls by dose curve; also: potency is read from the fitted curve at half-maximal effect
Klenow counter – inhibits Klenow fragment polymerase in counter-screen. AID 540300. Klenow exo- polymerase counter-screen, fluorescent DNA substrate. shares compounds with Pol beta inh-1. 250 tested, under 10 active. activity change, negative = inhibition, % at 57.1 µM
HIV RT counter – HIV-1 RT inhibition, pol beta selectivity check; shares compounds with Pol beta inh-1; activity % (negative = inhibition, positive = activation), % at 57.1 µM; HIV-1 RT polymerase activity, counter-screen; 250 tested, under 10 active
POLB inh gel – validation of human DNA polymerase beta inhibitors | shares compounds with Pol beta inh-1 | radiolabeled primer extension gel assay, phosphorimager | inhibition, % at 10 µM | actives 91% (n = 110);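 active = inhibition at 10 µM of 30% or more; inconclusive = no clear call, values can overlap the other calls; inactive = inhibition at 10 µM under 30%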
TbPGK inh – validation of Trypanosoma brucei phosphoglycerate kinase inhibitors; shares compounds with Pol kappa inh-1; TbPGK coupled GAPDH assay, Kinase-Glo luminescence; Potency, µM (series often up to 57.5 µM), without a hit: at the top dose activity change, negative = inhibition, actives largely listed as inhibitors; actives 79% (n = 500); also: potency is read from the fitted curve at half-maximal effect; % is scaled to controls: 0 for no effect and ±100 for the full control effect; nearly all actives have a fitted effect of over 65% in size
POLI cherry-pick – Confirm cherry-picked inhibitors of human polymerase iota | shares compounds with Pol kappa inh-1 | Pol iota primer extension, TAMRA/BHQ fluorescence | Potency, µM, most hits filed as inhibitors | actives 77% (n = 1,500) | AID 720496; also: potency is read from the fitted curve at half-maximal effect
Pol kappa inh-2 – Pol kappa (human) inhibition, cherry-pick confirmation. shares compounds with Pol eta inh-1. purified Pol-kappa, fluorescent strand-displacement substrate. Potency, µM, hits mostly inhibitors. actives 76% (n = 920). AID 720501; also: potency is read from the fitted curve at half-maximal effect
Pol eta inh-2 – confirmation of human DNA polymerase eta inhibitors. Pol eta primer extension, TAMRA/BHQ fluorescence, 10 min. Potency, µM, most hits filed as inhibitors. AID 720502. actives 64% (n = 2,600). shares compounds with Pol eta inh-1; also: potency is read from the fitted curve at half-maximal effect
* hit, by the source's call; ? = inconclusive; · = not tested or not shown; [ ] = another dose, or the depositor's remark. An excerpt weighted towards active compounds, which were near 2.4% of everything screened. Unless noted, calls follow the shape of the dose curve; as a rule, active = well fitted curve in the direction sought with a large enough effect; inconclusive = small, poorly fitted or top-dose-only effect, or another doubt; inactive = no such curve, though single readings can be large; an effect the other way counts as inactive or inconclusive.

SMILES	FEN1 inh	Pol eta inh-1	Pol beta inh-1	WRN inhibitor	Pol kappa inh-1	POLI inh	Pol beta inh-2	Klenow counter	HIV RT counter	POLI cherry-pick	Pol eta inh-2	others
Cc1cc(=O)oc2cc(OCc3ccc(C(=O)OCC(=O)NC4CCS(=O)(=O)C4)cc3)ccc12 (centres undefined)	-23%	22µM*	3.5µM*	-32%	79µM*	20µM*	25*	-20	-4	38*	27*	POLB inh gel=75*
O=C(c1cnsn1)N1CCCC(Nc2ccc(F)c(F)c2)C1 (centres undefined)	21%	0%	6%	-4%	4%	-16%	·	·	·	·	·
O=C(CSc1nc2ccccc2c(=O)n1-c1ccc(OC(F)F)cc1)NCc1cccs1	-1%	-9%	-1%	8%	-8%	17%	·	·	·	·	·
Cc1c(C(=O)NCc2ccc3c(c2)OCCO3)sc(=O)n1Cc1ccccc1C(F)(F)F	·	·	·	-3%[57.1 µM]	·	·	·	·	·	·	·
O=c1c(-c2ccc(O)cc2)coc2c(C3OC(CO)C(O)C(O)C3O)c(O)ccc12 (centres undefined)	·	·	·	·	-12%[60.1 µM]	·	·	·	·	·	·
O=C(NC1CCC(O)CC1)c1cc(-c2ccco2)nc2ccccc12 (centres undefined)	-24%	25µM*	13µM*	?	?	35µM*	28*	-17	41	67*	76*	POLB inh gel=84*
O=C(O)CCc1ccc(-c2ccccc2)n1CC(=O)O	-6%	1%	-13%	-1%	-18%	?	·	·	·	·	·
CCN1C(=O)/C(=C2\C=Cc3ccccc3N2CC)SC1=S	4%	1%	7%	-7%	-17%	11%	·	·	·	·	·
Cc1ccc(O)c(NC(=S)NC(=O)/C=C/c2ccco2)c1	-1%	-1%	?	4%	-9%	20%	·	·	·	·	·
O=C(NCc1ccco1)c1c2c(nc3ccccc13)CCC2	?	3.2µM*	11µM*	45µM*	32µM*	8.9µM*	25*	-6	10	?	85*	POLB inh gel=99*
Cc1nc2cc(-c3ccsc3-n3c(C)ccc3C)[nH]n2c(=O)c1Cl	?	25µM*	10µM*	?	?	?	28*	-4	-6	·	30*	POLB inh gel=74*;Pol kappa inh-2=30*
O=C(COC(=O)c1ccc(S(=O)(=O)NCc2ccco2)cc1)Nc1ccc(Cl)cn1	-7%	20µM*	16µM*	-27%[57.1 µM]	79µM*	22µM*	22*	-16	4	·	76*	POLB inh gel=100*
O=[N+]([O-])c1ccc2cc[nH]c2c1	6%	?	·	-14%	?	?	·	·	·	·	·
COc1ccc(CNC(=O)/C=C/[C@H]2O[C@@H](n3cnc4c(NC(=O)c5ccccc5)ncnc43)[C@H](O)[C@@H]2O)cc1	·	·	·	-2%	·	·	·	·	·	·	·
Cc1ccc(C(CCN(Cc2ccccc2)C(=O)c2ccco2)c2ccco2)cc1 (centres undefined)	-4%	18µM*	10µM*	?	50µM*	20µM*	16*	-8	-9	·	85*
Cc1ccccc1CN1CCC(n2nccc2NC(=O)CCOc2ccccc2)CC1	13%	-20%	-2%	-4%	7%	-2%	·	·	·	·	·
COC(=O)c1c(NC(=O)COC(=O)c2ccc(NC(=O)CC#N)cc2)sc2c1CCCCC2	?	28µM*	8.9µM*	56µM*	50µM*	14µM*	6.3*	-21	16	24*	30*	Pol kappa inh-2=17*
COc1cc(C2c3cc4c(cc3OC(NNC(N)=O)C2C)OCO4)cc(OC)c1OC (centres undefined)	1%	?	·	3%	-10%	-6%	·	·	·	·	·
COc1ccc(NC(=O)c2cc(-c3ccco3)nc3ccccc23)cc1S(=O)(=O)N1CCOCC1	?	16µM*	2µM*	?	40µM*	?	10*	-10	-9	15*	17*
CCn1c(SCC(=O)c2ccc(O)c(O)c2)nnc1-c1ccccc1OC	2%	1.4µM*	10µM*	20µM*	20µM*	10µM*	8.9*	-10	?	?	30*	TbPGK inh=7.3µM*;Pol kappa inh-2=17*
CCCCc1cc(=O)oc2cc(C)c(CN3CCCC3)c(O)c12	?	20µM*	5µM*	50µM*	?	11µM*	35*	1	12	·	30*
CC(C)Cn1c(N)c(C(=O)COC(=O)c2cc(-c3ccco3)nc3ccccc23)c(=O)n(C)c1=O	?	18µM*	14µM*	?	?	25µM*	11*	-7	-16	·	48*
C/C(N)=C(/C#N)C(=O)CSc1nc2ccccc2c(=O)n1Cc1ccc(C)cc1	-21%	-11%	5%	-15%	-25%	?	·	·	·	·	·
Cc1ccc2nc(/C(C#N)=C/c3ccc(-c4cccc([N+](=O)[O-])c4)o3)[nH]c2c1	45µM*	?	5µM*	?	-31%	10µM*	5.6*	-39	32	?	76*
